# Results reported in PubChem BioAssay (NCI).
# This is part of a sample that, as a whole, favours compounds with a hit. Of some 79,000 tested, about 15% had one in any assay. Values without a mark were called inactive. The source made the active and inactive calls. Rule as the data show it: active = growth inhibition above about 70%; inactive = the rest.
# Assays:
# [1] = NCI Yeast Anticancer Drug Screen. Data for the sgs1 mgt1 strain (AID 161);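 also: 0% = growth of cultures given vehicle only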; conditions: S. cerevisiae sgs1 mgt1 strain, active compounds read high
# Method in brief: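 Inhibition of yeast growth, normalised to vehicle-treated controls, is reported for a strain bearing genetic alterations in DNA damage repair.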
# [2] = NCI Yeast Anticancer Drug Screen. Data for the CLN2oe strain (AID 163);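 also: 0% = growth of vehicle-only control cultures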; conditions: S. cerevisiae CLN2oe strain, active compounds read high
# Method in brief: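 Read-out: yeast growth inhibition, expressed relative to vehicle-only controls. The strain bears an engineered cell-cycle alteration.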
# [3] = NCI Yeast Anticancer Drug Screen. Data for the cln2 rad14 strain (AID 165);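 also: 0% = growth equal to vehicle treated cultures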; conditions: S. cerevisiae cln2 rad14 strain, active compounds read high
# Method in brief: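 cln2 rad14 yeast strain; compound exposure; growth inhibition read vs vehicle controls.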
# [4] = NCI Yeast Anticancer Drug Screen. Data for the bub3 strain (AID 167); conditions: S. cerevisiae bub3 mutant strain, active compounds read high
# Method in brief: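 Whole-cell yeast assay. The mutant strain was incubated with compounds, and growth inhibition was determined by comparison with vehicle-treated cells.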
# [5] = NCI Yeast Anticancer Drug Screen. Data for the wt2 strain (AID 169);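 also: 0% = growth of vehicle-treated yeast cultures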; conditions: S. cerevisiae wt2 strain growth inhibition, active compounds read high
# Method in brief: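 Read-out: growth inhibition versus vehicle-treated control cultures after compound exposure of the yeast strain.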
# [6] = NCI Yeast Anticancer Drug Screen. Data for the mlh1 strain (AID 171);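 also: 0% = growth of vehicle-treated control cultures of the same strain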; conditions: S. cerevisiae mlh1 strain growth inhibition, active compounds read high
# Method in brief: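 Read-out: growth inhibition versus vehicle controls. Strain: engineered yeast with a defined DNA repair or cell cycle defect, compound-treated.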
# [7] = NCI Yeast Anticancer Drug Screen. Data for the sgs1 strain (AID 173);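 also: 0% = growth of vehicle-only control cultures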; conditions: S. cerevisiae sgs1 mutant, active compounds read high
# Method in brief: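 Read-out: yeast growth inhibition relative to vehicle controls, following compound exposure of a strain with a defined DNA repair/cell cycle alteration.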
# [8] = NCI Yeast Anticancer Drug Screen. Data for the mlh1 rad18 strain (AID 175); conditions: S. cerevisiae mlh1 rad18 strain growth inhibition, active compounds read high
# Method in brief: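 Yeast w/ defined DNA-repair lesions; compound exposure; growth vs vehicle controls → % inhibition.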
# [9] = NCI Yeast Anticancer Drug Screen. Data for the rad18 strain (AID 177); conditions: S. cerevisiae rad18 mutant growth inhibition, active compounds read high
# Method in brief: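 Readout: growth inhibition vs vehicle controls. Cells: genetically altered yeast strain, DNA repair defect.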
# [10] = at 5.0 µM (retest, dose inferred, filed as 0.5)
# [11] = at 50.0 µM (retest, dose inferred, filed as 5.0)
smiles,measurement,setting,value
Cc1ccc2nc(-c3cccc([N+](=O)[O-])c3)oc(=O)c2c1,growth inhibition,[1]; [10],-14%
same,growth inhibition,[1]; [11],33%
same,growth inhibition,[1]; at 50.0 µM,27.6%
same,growth inhibition,[2]; at 1.2 µM,15%
same,growth inhibition,[2]; at 3.7 µM,22%
same,growth inhibition,[2]; at 11.0 µM,20%
same,growth inhibition,[2]; at 33.0 µM,9%
same,growth inhibition,[2]; at 100.0 µM,8%
same,growth inhibition,[3]; [10],43%
same,growth inhibition,[3]; [11],59%
same,growth inhibition,[3]; at 50.0 µM,13.2%
same,growth inhibition,[4]; at 1.2 µM,-23%
same,growth inhibition,[4]; at 3.7 µM,-23%
same,growth inhibition,[4]; [10],33%
same,growth inhibition,[4]; at 11.0 µM,-24%
same,growth inhibition,[4]; at 33.0 µM,-5%
same,growth inhibition,[4]; [11],75% (active)
same,growth inhibition,[4]; at 50.0 µM,53.7%
same,growth inhibition,[4]; at 100.0 µM,-36%
same,growth inhibition,[5]; at 1.2 µM,-22%
same,growth inhibition,[5]; at 3.7 µM,-19%
same,growth inhibition,[5]; at 11.0 µM,-26%
same,growth inhibition,[5]; at 33.0 µM,-32%
same,growth inhibition,[5]; at 100.0 µM,-24%
same,growth inhibition,[6]; at 1.2 µM,-6%
same,growth inhibition,[6]; at 3.7 µM,-2%
same,growth inhibition,[6]; at 11.0 µM,-17%
same,growth inhibition,[6]; at 33.0 µM,-17%
same,growth inhibition,[6]; at 100.0 µM,-14%
same,growth inhibition,[7]; at 1.2 µM,-20%
same,growth inhibition,[7]; at 3.7 µM,-16%
same,growth inhibition,[7]; at 11.0 µM,-19%
same,growth inhibition,[7]; at 33.0 µM,-18%
same,growth inhibition,[7]; at 100.0 µM,-11%
same,growth inhibition,[8]; [10],34%
same,growth inhibition,[8]; [11],67%
same,growth inhibition,[8]; at 50.0 µM,14.7%
same,growth inhibition,[9]; at 1.2 µM,-14%
same,growth inhibition,[9]; at 3.7 µM,-4%
same,growth inhibition,[9]; at 11.0 µM,-19%
same,growth inhibition,[9]; at 33.0 µM,-28%
same,growth inhibition,[9]; at 100.0 µM,-42%
